A selection: hits, their analogues and other compounds. The true share with any hit is near 15%.
HCV inh: blocks hepatitis C virus; Huh7.5.1 HCVcc-Cre infection, luciferase reporter, 44 h; Potency, µM (doses to about 41.8 µM), for inactives: at the highest dose activity change, negative = inhibition, actives largely listed as inhibitors; 3.4% of 340,000 active; further: potency means the concentration at half of the fitted maximal effect; on the % scale 0 is the no-effect control and ±100 the full control effect
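Compounds are dispensed onto cells plated 4 h earlier at 1,000 per well, with HCVcc-Cre virus (about 0.5 moi) added next. Following 44 h of culture, luminescent signal is measured for 15 sec after 15 min with substrate at room temperature.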
SARS PLpro yeast: blocks SARS-CoV papain-like protease in a yeast assay. 0.19% of 330,000 active. S. cerevisiae expressing SARS-CoV PLpro, growth rescue. AID 485353. Potency, µM (titrated, usually from 32.9 µM), without a hit: at the highest dose activity, positive = growth rescue, actives largely listed as activators; calls by dose curve; further: potency means the concentration at half of the fitted maximal effect; 0% is about no effect; nearly all actives have a fitted effect of over 55% in size
HCMV inh: inhibitors of human cytomegalovirus; HFF cells, HCMV-luciferase reporter, 72 h; active compounds read low; activity change, negative = inhibition, % at 57.5 µM; 4.5% of 410,000 active; AID 1259415; in the data active means activity change below about -60%; inconclusive means no clear call, values can overlap the other calls; inactive means above about -39%; further: on the % scale 0 is the no-effect control and ±100 the full control effect
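Luciferase read-out from HCMV-luciferase-infected HFFs (MOI 1 PFU/cell) 72 h post infection at 37C; compounds added after 16 h cell attachment; activity normalized between buffer-only basal and Salinomycin (10uM) inhibitor controls.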
Sm TGR block: S. mansoni TGR enzyme inhibition. Q962Y6. purified TGR, DTNB reduction, TNB absorbance 405 nm. Potency, µM (top dose mostly 114 µM), for the others: top-dose activity change, negative = inhibition, actives largely listed as inhibitors. 3% of 360,000 active. AID 485364; further: potency means the concentration at half of the fitted maximal effect; on the % scale 0 is the no-effect control and ±100 the full control effect; nearly all actives have a fitted effect of over 60% in size
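Kinetic colorimetric format: TGR-catalysed, NADPH-driven DTNB reduction monitored via TNB absorbance. Enzyme dispensed at 20 nM; compound exposure 15 min at room temperature before reaction start.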
Pf growth 96h: P. falciparum growth inhibition at 96 hours | P. falciparum luciferase reporter growth, 96 h | Potency, µM (series often up to 28.7 µM), for the others: at the highest dose activity change, negative = inhibition, usual class: inhibitors | 6.9% of 320,000 active | AID 504834; further: potency means the concentration at half of the fitted maximal effect; on the % scale 0 is the no-effect control and ±100 the full control effect
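Plates of compound plus infected erythrocytes (2% hematocrit, 0.05% parasitemia final) incubate 96 hours, 37 C, 5% CO2. Detection reagent added; reduced luminescence from the parasites' luciferase reporter flags inhibition.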
Pf growth 48h: inhibits P. falciparum growth in the first generation, 48 h. P. falciparum luciferase growth in erythrocytes, 48 h. Potency, µM (titrated, usually from 28.7 µM), inactives show top-dose activity change, negative = inhibition, actives largely listed as inhibitors. 5.9% of 310,000 active; further: potency means the concentration at half of the fitted maximal effect; on the % scale 0 is the no-effect control and ±100 the full control effect
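Read-out is firefly luciferase luminescence from an integrated reporter in P. falciparum, so falling signal marks reduced parasite growth. Infected erythrocytes were at 2% hematocrit and 0.1% parasitemia (final) in Albumax-supplemented RPMI 1640.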
Active calls of the source: *; i = inactive; ? = inconclusive; nt = no result shown; [ ] = another dose, or the depositor's remark. Unless noted, the call rests on the fitted dose curve; in most records, active means well fitted curve in the direction sought with a large enough effect; inconclusive means small, poorly fitted or top-dose-only effect, or another doubt; inactive means no such curve, though single readings can be large; an effect the other way counts as inactive or inconclusive.

SMILES	HCV inh	SARS PLpro yeast	HCMV inh	Sm TGR block	Pf growth 96h	Pf growth 48h
CC(C)(C)c1cc(C(=O)Nc2cccnc2)cc(C(=O)Nc2cccnc2)c1	?	-1%	39	-9%	0.83µM*	nt
COc1ccc(-c2nc(NC(=O)C3CC(=O)N(Cc4ccco4)C3)sc2C)cc1 (stereo unspecified)	?	-1%	-16	-5%	?	12µM*
COc1cccc(-c2nc(CS(=O)(=O)CC(=O)Nc3c(C)cc(C)cc3C)c(C)o2)c1	nt	nt	-62*	-14%	nt	nt
CC(=O)Nc1sc2c(c1C(=O)N1CCOCC1)CCCCC2	-1%	4%	-13	-29%	12µM*	6%
CCCNC(=O)c1cc(C2CCCCN2S(C)(=O)=O)on1 (stereo unspecified)	nt	nt	-12	nt	nt	nt
O=C(N/N=C/c1ccc([N+](=O)[O-])o1)c1cc(-c2ccncc2)nc2ccccc12	10µM*	-5%	-67*	-59%	0.93µM*	?
Cc1nc(-c2ccccn2)nc(N(C)c2ccccc2)c1Cl	10µM*	-7%	-61*	-5%	1.2µM*	1.7µM*
O=C(NC1CCCC1)C(c1cccs1)N(Cc1ccco1)C(=O)c1csnn1 (stereo unspecified)	4%	9%	1	35µM*	91%	-6%
CN(C)Cc1c(O)ccc2cc(-c3nc4ccccc4n3C)c(=O)oc12	7%	9%	167	-34%	-26%	-5%
COCC1CCCN(C(=O)c2cc(COc3ccc4ncccc4c3)on2)C1 (stereo unspecified)	1µM*	0%	-85*	-1%	?	-19%
CCOC(=O)c1ccc(NC(=S)NNC(C)(C)C)cc1	-5%	0%	-74*	?	-6%	-14%
Cc1cccc2c1-c1sc(C(=O)N3CCN(c4cccc(Cl)c4)CC3)cc1CO2	nt	nt	-8	9%	nt	nt
C#CCNC(=O)C[C@@H]1C[C@@]2(C(=O)OC)CC(C)(C)CC=C2N(CCCCCCCC)C1=O	nt	nt	-23	nt	nt	nt
COc1cc(OC)cc(N(C(=O)c2snc(C(N)=O)c2N)C(C(=O)NCC2CCCO2)c2ccc(C)o2)c1 (stereo unspecified)	nt	2%	-12	-19%	36%	4.7µM*
O=c1c(C(c2ccc(Br)cc2)c2c(O)nc3n(c2=O)CCCS3)c(O)nc2n1CCCS2	6%	0%	-10	2µM*	12%	46%
COc1ccccc1CC(=O)Nc1ccc(S(=O)(=O)N2CC(C)CC(C)C2)cc1 (stereo unspecified)	-16%	-2%	?	-11%	?	?
CO[C@@]12[C@H](COC(N)=O)C3=C(C(=O)C(C)=C(N)C3=O)N1C[C@@H]1N[C@@H]12	6%	nt	24	-8%	5.2µM*	13µM*
CCN(CC)CCN1C(=O)C(=O)/C(=C(/O)c2ccc(OC(C)C)cc2)C1c1ccncc1 (stereo unspecified)	15%	9%	27	-32%	15µM*	nt
C=C(C)CSc1nnc([C@@H](NC(=O)OC(C)(C)C)C(C)CC)o1 (stereo partly specified)	12%	-3%	-13	2%	?	?
Cc1nnc(SC(C)C(=O)Nc2ccc(S(=O)(=O)N3CCCCCC3)cc2)s1 (stereo unspecified)	-13%	-4%	-7	-2%	nt	12µM*
COc1ccc2[nH]cc(CCNC(=O)Nc3cc(C)cc(C)c3)c2c1	nt	nt	-6	-4%	nt	nt
CCCOc1ccc(/C(O)=C2/C(=O)C(=O)N(CCCn3ccnc3)C2c2ccc(C)o2)cc1 (stereo unspecified)	7%	4%	56	?	23%	13%
CCCCCNC(=O)C(c1ccnc2ccccc12)n1c(=O)c(-c2cc3ccccc3[nH]2)nc2ccccc21 (stereo unspecified)	nt	nt	9	nt	nt	nt
COc1ccc(Cc2nnc(N/N=C/c3ccc(O)cc3)[nH]c2=O)cc1OC	0.89µM*	?	-100*	-9%	13µM*	9.3µM*
CC(C)(C)c1nc(S(=O)(=O)c2ccc(Cl)cc2)c(N2CCOCC2)o1	18%	-4%	-18	8.9µM*	26%	nt
SMILES	HCV inh	SARS PLpro yeast	HCMV inh	Sm TGR block	Pf growth 96h	Pf growth 48h
CN(C)c1ccc(C=c2c3cc(O)ccc3n3c2cc(-c2ccccc2)[n+]3C)cc1	?	nt	-101*	nt	nt	nt
COC(=O)c1ccc(OCC(O)CN2CCc3cc(OC)c(OC)cc3C2c2ccccc2)cc1 (stereo unspecified)	7.9µM*	1%	-25	-7%	10µM*	?
CC(C)[C@H](NC(=O)N1CC(=O)Nc2ccccc21)C(=O)N1CCC[C@H]1C(=O)O	35%	-5%	28	-9%	-27%	55%
CCN(CC(=O)Nc1ccc(OC)c(Cl)c1)CC(=O)NC(C)C	2%	4%	37	-6%	?	-4%
Cc1nnc(NC(=O)CSc2nc(N)c(NC(=O)c3cccs3)c(=O)[nH]2)s1	15%	0%	0	18%	26%	25%
C=CCn1c(=O)/c(=C/c2ccsc2)s/c1=C(\C#N)C(=O)NCCN1CCOCC1	-17%	nt	0	nt	nt	nt
COc1ccccc1-c1cc(C(=O)N/N=C/c2ccc(C)o2)c2ccccc2n1	-10%	2%	-25	-36%	?	?
NNC(=O)CN1C(=O)Nc2ccc(Cl)cc2C1c1ccccc1 (stereo unspecified)	1%	-4%	10	81%	?	?
CCCCc1ccc(NC(=O)CSc2nc(=O)n(CCCN3CCOCC3)c3c2CCC3)cc1	?	2%	-22	-12%	?	?
CCc1ccccc1NC(=O)/C(=C/c1ccco1)c1ccccc1	?	-20%	-24	35µM*	1.9µM*	nt
CCOC(=O)[C@H]1[C@H]2COc3ccc(OC)cc3[C@@H]2N2C(=O)CN(Cc3ccccc3)C(=O)[C@@]12C	3%	9%	-30	-7%	?	10µM*
COc1ccccc1Oc1ccnc2cc(Cl)ccc12	0%	-29%	-39	-11%	?	?
Clc1ccc(CCNc2ncnc3nc[nH]c23)cc1	10µM*	-1%	nt	9%	?	-4%
CS(=O)(=O)N1CCCc2cc(C(=O)Nc3cccc(C(F)(F)F)c3)ccc21	nt	nt	?	-7%	nt	nt
O=C1COc2ccc(C(=O)COC(=O)c3ccc([N+](=O)[O-])cc3Cl)cc2N1	-5%	-2%	-6	40µM*	5%	10%
CCOC(=O)[C@]12CCC=C1N(Cc1ccccc1)C(=O)[C@H](CC(=O)NCc1ccc(OC)c(OC)c1)C2	nt	nt	17	nt	nt	nt
O=C(c1ccco1)N1CCN(c2nc(C3CC3)nc3sc4c(c23)CCCC4)CC1	?	-18%	nt	40µM*	-21%	9.3µM*
NC(=O)N/N=C/c1c(Sc2nnnn2-c2ccccc2)nc2ccccn2c1=O	?	-1%	-73*	4µM*	?	4.7µM*
